Where a name gives a salt, the structure may show the parent alone.
System: Drosophila S2 cl14 SmoIP sensor cells
Test: normalized SmoIP GFP fluorescence (untreated unstimulated = 0%, untreated Hh-stimulated = 100%); higher = more Smo activation sensor fluorescence
Details: compound concentration: 2 uM, 24 h
[1] = stimulation: Hh conditioned medium (+Hh)
[2] = stimulation: mock conditioned medium (-Hh)
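Also: flow cytometry read-out as median GFP intensity of gated cells, compounds added 30 min before Hh-conditioned or mock medium, mock-treated cells serving as unstimulated baseline.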

SMILES | normalized SmoIP GFP fluorescence [1] [%] | normalized SmoIP GFP fluorescence [2] [%]
Cc1ccc(NC(=O)c2ccc(CN3CCN(C)CC3)cc2)cc1Nc1nc(-c2cccnc2)cs1 [Masitinib-(AB1010)] | 113 | 20.6
Cc1ccc(C(=O)Cn2c3c(sc2=N)CCCC3)cc1 [pifithrin-alpha] | 98.6 | -1
O=C1CCC(N2C(=O)c3ccccc3C2=O)C(=O)N1 (centres undefined) [Thalidomide] | 101 | 4.26
O=C(O)CCCc1ccccc1 [sodium-phenylbutyrate] | 112 | -2.93
O=C(CSc1nc2c(c(=O)n1-c1ccccc1)SCC2)Nc1ccc(-c2ccccc2)cn1 | 110 | -3.16
CCCS(=O)(=O)Nc1ccc(F)c(C(=O)c2c[nH]c3ncc(-c4ccc(Cl)cc4)cc23)c1F | 91.2 | 3.72
CCCCOc1cc(C(=O)NCCN(CC)CC)c2ccccc2n1 [dibucaine-cinchocaine-hcl] | 113 | 0.361
COc1cc(OC)c(/C=C/S(=O)(=O)Cc2ccc(OC)c(NCC(=O)O)c2)c(OC)c1 | 79.7 | -1.34
CC(C)(C)c1ccc(C(=O)CCCN2CCC(OC(c3ccccc3)c3ccccc3)CC2)cc1 [ebastine] | 135 | 18.3
C/C(=N\NC(=S)N1CCC1)c1ccccn1 | 207 | 30.1
Cc1cc(N2CCOCC2)ccc1Nc1nc(NC2CCCCC2)c2[nH]cnc2n1 | 93.8 | -2.64
O=C(NCCN1CCOCC1)c1ccc(Cl)cc1 [moclobemide] | 108 | -3.05
CC(=O)Oc1ccccc1C(=O)O [aspirin-acetylsalicylic-acid] | 101 | -6.51
N#CCNC(=O)c1ccc(-c2ccnc(Nc3ccc(N4CCOCC4)cc3)n2)cc1 | 208 | 53.3
CC1=C(C(=O)OC2CCCCC2)C(c2ccc([N+](=O)[O-])cc2)C2=C(CC(C)(C)CC2=O)N1 (centres undefined) | 117 | 4.26
CNC(=O)c1cc(Oc2ccc(NC(=O)Nc3ccc(Cl)c(C(F)(F)F)c3)cc2)ccn1 [sorafenib] | 107 | 9.54
N#Cc1ccc2[nH]c(O)c(-c3ccc(CN4CCOCC4)cn3)c2c1 | 108 | -4.35
CCC(=O)NCC[C@@H]1CCc2ccc3c(c21)CCO3 [Ramelteon] | 95.6 | -0.588
Cc1cccc(Nc2cc(Cl)nc(SCC(=O)O)n2)c1C | 93.8 | -14.3
NC(=O)N1CCC(CC(=O)N2CCC(C3c4ncc(Br)cc4CCc4cc(Cl)cc(Br)c43)CC2)CC1 (centres undefined) | 127 | 10.1
COc1ccc(C[C@H](NC(=O)[C@H](C)NC(=O)CN2CCOCC2)C(=O)N[C@@H](Cc2ccccc2)C(=O)[C@@]2(C)CO2)cc1 | 86.4 | 15.1
CC(=O)O[C@]1(C(C)=O)CC[C@H]2[C@@H]3C=C(C)C4=CC(=O)CC[C@]4(C)[C@H]3CC[C@@]21C [Megestrol-Acetate] | 106 | -0.804
COc1ccc(CNC(=O)Nc2ncc([N+](=O)[O-])s2)cc1 | 111 | -11

SMILES | normalized SmoIP GFP fluorescence [1] [%] | normalized SmoIP GFP fluorescence [2] [%]
Nc1nc(Nc2ccc(S(N)(=O)=O)cc2)nn1C(=O)c1c(F)cccc1F | 205 | 67.9
CC(C)c1nc(CN(C)C(=O)N[C@@H](CCN2CCOCC2)C(=O)N[C@H](CC[C@H](Cc2ccccc2)NC(=O)OCc2cncs2)Cc2ccccc2)cs1 [cobicistat-gs-9350] | 113 | 0.474
Nc1ccn([C@H]2CC[C@@H](CO)O2)c(=O)n1 [Zalcitabine] | 114 | -12.4
O=C(Nc1cccc(C(F)(F)F)c1)Nc1cc(S(=O)(=O)NC2CC2)ccc1-c1ccsc1 | 111 | -3.05
CCO[C@@H]1OC(=O)C[C@@H]1NC(=O)[C@@H]1CCCN1C(=O)[C@@H](NC(=O)c1ccc(N)c(Cl)c1)C(C)(C)C | 135 | -7.78
Oc1ccc(Nc2nc(-c3ccc(Cl)cc3)cs2)cc1 | 113 | -0.151
Nc1nccc2c1ncn2[C@@H]1C=C(CO)[C@@H](O)[C@H]1O [3-deazaneplanocin-a-dznep] | 142 | 0.702
CC(=O)Nc1cccc(N2C(=O)N(C3CC3)C(=O)C3C(Nc4ccc(I)cc4F)N(C)C(=O)C(C)C32)c1 (centres undefined) | 140 | -4.08
CC[C@@]1(O)C(=O)OCc2c1cc1n(c2=O)Cc2cc3c(CN(C)C)c(O)ccc3nc2-1 [Topotecan-Hydrochloride] | 110 | 15.7
COc1cc2ncnc(Nc3ccc(F)c(Cl)c3)c2cc1NC(=O)/C=C/CN1CCCCC1 | 163 | 12.5
O=C1Nc2ccccc2/C1=C1/Nc2ccccc2C1=O [Indirubin] | 127 | -11.4
OCCn1cc(-c2cnc3nnn(Cc4ccc5ncccc5c4)c3n2)cn1 | 110 | 1.03
CCC(=O)N1CCN(c2ccc(-n3c(=O)ccc4cnc5ccc(-c6cnc7ccccc7c6)cc5c43)cc2C(F)(F)F)CC1 [torin-1] | 46.9 | -12.5
Cn1c(=O)n(-c2ccc(C(C)(C)C#N)cc2)c2c3cc(-c4cnc5ccccc5c4)ccc3ncc21 | 113 | -5.01
COc1ccc(C2=N[C@@H](c3ccc(Cl)cc3)[C@@H](c3ccc(Cl)cc3)N2C(=O)N2CCNC(=O)C2)c(OC(C)C)c1 [Nutlin-3] | 90.4 | 2.11
NS(=O)(=O)c1ccc(NC(=O)Nc2ccc(F)cc2)cc1 | 101 | -3.05
Cc1cccc(Nc2ccccc2C(=O)O)c1C [mefenamic-acid] | 111 | -1.23
O=C1C(=O)N(Cc2ccc(Cl)c(Cl)c2)c2ccccc21 [apoptosis-activator-2] | 103 | -2.82
COc1c(C)c(C(=O)c2ccc(N)c(C(=O)O)c2)n2ccccc12 | 113 | -1.34
CN1CCN(C(c2ccccc2)c2ccccc2)CC1 [cyclizine-2hcl] | 104 | -5.15
CC(C)(CO)c1cc2cc(NC(=O)C3(c4ccc5c(c4)OC(F)(F)O5)CC3)c(F)cc2n1C[C@@H](O)CO | 104 | -3.39
O=c1oc2cc(O)ccc2s1 [tioxolone] | 169 | -1.83
CCOC(=O)CCNc1cc(N2CCc3ccccc3CC2)nc(-c2ccccn2)n1 | 116 | -2.48

SMILES | normalized SmoIP GFP fluorescence [1] [%] | normalized SmoIP GFP fluorescence [2] [%]
CC(=O)Nc1cccc2c1c(Sc1ccc(Cl)cc1)c(C)n2CC(=O)O | 114 | -3.05
Cc1ccccc1C(=O)Nc1ccc(C(=O)N2CCCC(O)c3cc(Cl)ccc32)c(C)c1 (centres undefined) | 111 | -6.61
COCCCOc1cc(C[C@@H](C[C@H](N)[C@@H](O)C[C@H](C(=O)NCC(C)(C)C(N)=O)C(C)C)C(C)C)ccc1OC [Aliskiren-hemifumarate] | 126 | -8.59
C[C@H]1c2cccc(O)c2C(=O)C2=C(O)[C@]3(O)C(=O)C(C(N)=O)=C(O)[C@@H](N(C)C)[C@@H]3[C@@H](O)[C@@H]21 [doxycycline-hcl] | 101 | -1.63
C[C@H]1[C@H](C)CC[C@]2(C(=O)O)CC[C@]3(C)C(=CC[C@@H]4[C@@]5(C)C[C@@H](O)[C@H](O)[C@@](C)(CO)[C@@H]5CC[C@]43C)[C@H]12 [Asiatic-acid] | 143 | -15.4
COC(=O)C1=C(C)NC(C)=C(C(=O)OCCN2CCN(C(c3ccccc3)c3ccccc3)CC2)C1c1cccc([N+](=O)[O-])c1 (centres undefined) [Manidipine(Manyper)] | 118 | 3.85
Cc1c(NC(=O)OC[C@@H]2COCCN2)cn2ncnc(Nc3ccc4c(cnn4Cc4cccc(F)c4)c3)c12 | 128 | 16.5
Nc1ccccc1NC(=O)c1ccc(CNc2nccc(-c3cccnc3)n2)cc1 [MGCD0103(Mocetinostat)] | 214 | 9
CC(C)(C)OC(=O)N[C@H]1CCCCC/C=C\[C@@H]2C[C@@]2(C(=O)NS(=O)(=O)C2CC2)NC(=O)[C@@H]2C[C@@H](OC(=O)N3Cc4cccc(F)c4C3)CN2C1=O [Danoprevir] | 111 | 13
O=C(O)CCc1ccc(NCc2cccc(Oc3ccccc3)c2)cc1 | 105 | -2.19
NC(=O)N1c2ccccc2CC(=O)c2ccccc21 [Oxcarbazepine] | 103 | 2.97
CO[C@H]1C[C@@H]2CC[C@@H](C)[C@@](O)(O2)C(=O)C(=O)N2CCCC[C@H]2C(=O)O[C@H]([C@H](C)C[C@@H]2CC[C@@H](OC(=O)C(C)(CO)CO)[C@H](OC)C2)CC(=O)[C@H](C)/C=C(\C)[C@@H](O)[C@@H](OC)C(=O)[C@H](C)C[C@H](C)/C=C/C=C/C=C/1C [Temsirolimus] | 56.5 | -1.56
O=C(NCc1ccc(Oc2ccccc2)cc1)c1nc(-c2cc(Br)c(O)c(Br)c2)no1 [iowh032] | 117 | 20
CCCCCCCCCCCC1=C(O)C(=O)C=C(O)C1=O [embelin] | 108 | -2.08
Clc1ccc2nsnc2c1NC1=NCCN1 [Tizanidine-hydrochloride] | 105 | -5.76
COC(=O)[C@]12CCC(C)(C)C[C@H]1[C@H]1C(=O)C=C3[C@@]4(C)C=C(C#N)C(=O)C(C)(C)[C@@H]4CC[C@@]3(C)[C@]1(C)CC2 [bardoxolone-methyl] | 102 | 0.986
N#Cc1c(Oc2ccc(F)c(NC(=O)Cc3cccc(C(F)(F)F)c3)c2)ccc2nc(NC(=O)C3CC3)sc12 | 126 | -0.889
Cc1ccc(C(=O)Nc2ccc(CN3CCN(C)CC3)c(C(F)(F)F)c2)cc1C#Cc1cnc2cccnn12 | 128 | 11.3
Cc1c(C(=O)Nc2ccc(N3C[C@@H](C)O[C@@H](C)C3)nc2)cccc1-c1ccc(OC(F)(F)F)cc1 | 114 | -12.2
COc1cc2c(cc1Cc1cccc(Cl)c1F)c(=O)c(C(=O)O)cn2[C@H](CO)C(C)C [Elvitegravir] | 143 | -9.22
CCCCc1nc(Cl)c(CO)n1Cc1ccc(-c2ccccc2-c2nnn[nH]2)cc1 [losartan-potassium] | 90.8 | -1.56
